HCMV inh: human cytomegalovirus inhibition; HFF cells, HCMV-luciferase reporter, 72 h; active compounds read low; activity change, negative = inhibition, % at 57.5 µM; 410,000 tested, 4.5% active; AID 1259415; in the data active = activity change below about -60%; inconclusive = no clear call, values can overlap the other calls; inactive = above about -39%
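Inhibition of viral replication was scored as loss of reporter luminescence in HFFs infected with HCMV-luciferase (MOI 1 PFU/cell) for 72 h; compounds tested at 2 doses, normalized to buffer and Salinomycin controls.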
Lassa entry inh: Lassa virus entry inhibition; Potency, µM (highest dose often 37.9 µM), inactives show at the top dose activity change, negative = inhibition, hits mostly inhibitors; 300,000 tested, 1.2% active; Lassa virus pseudotype entry inhibition, cell reporter; calls by dose curve; tested in HEK293 cells; also: potency is read from the fitted curve at half-maximal effect; nearly all actives have a fitted effect of over 50% in size
HCV inhibitor: inhibitors of hepatitis C virus infection. 340,000 tested, 3.4% active. AID 651820. Huh7.5.1 HCVcc-Cre infection, luciferase reporter, 44 h. Potency, µM (titrated, usually from 41.8 µM), without a hit: at the top dose activity change, negative = inhibition, actives largely listed as inhibitors; active = well fitted inhibition curve with a large enough effect; inconclusive = small, poorly fitted or top-dose-only effect, or another doubt; inactive = no such curve, though single readings can be large or run the other way; also: potency is read from the fitted curve at half-maximal effect
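Compounds are dispensed onto cells plated 4 h earlier at 1,000 per well, with HCVcc-Cre virus (about 0.5 moi) added next. Following 44 h of culture, luminescent signal is measured for 15 sec after 15 min with substrate at room temperature.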
FMDV antiviral: foot and mouth disease virus antiviral activity | FMDV antiviral cell-based qHTS | Potency, µM (doses to about 57.9 µM), without a hit: top-dose activity change, negative = inhibition, most hits filed as inhibitors | 410,000 tested, 1.2% active; calls by dose curve; tested in HEK293T cells; also: read-out not given here; potency is read from the fitted curve at half-maximal effect; nearly all actives have a fitted effect of over 45% in size
Marburg entry inh: Marburg virus entry inhibition; Potency, µM (highest dose often 37.8 µM), inactives show at the top dose activity change, negative = inhibition, most hits filed as inhibitors; 300,000 tested, 1.8% active; Marburg virus pseudotyped entry inhibition, cell reporter; calls by dose curve; tested in HEK293 cells; also: potency is read from the fitted curve at half-maximal effect
* marks the source's active call; other numbers are inactive results; ! = not confirmed by another sample; [ ] = remark or other dose. Hits are enriched below; roughly 7.9% of the tested compounds scored in any of these assays. % is scaled to controls: 0 for no effect and ±100 for the full control effect.

For COc1cc(C(C)=NNC(=O)c2ccncc2)ccc1O the results were HCMV inh -100.9*, Lassa entry inh 4.5%, HCV inhibitor -1.2%, FMDV antiviral 4.4% and Marburg entry inh 3.0%.
For O=C(c1ccccc1F)N1CCCc2ccccc21 the results were HCMV inh -5.3, HCV inhibitor 5.2% and FMDV antiviral 8.9%.
Screening Cc1oc(-c2cccc(Cl)c2)nc1CN1CCC(C(=O)NCCc2ccc(Cl)cc2)CC1 returned HCMV inh 9.2, Lassa entry inh 16.7%[46.1 µM], FMDV antiviral -4.1% and Marburg entry inh 2.0%[46.1 µM].
Screening O=C(Nc1ccc(Cl)c(Cl)c1)c1ccco1 returned HCMV inh 23.0, Lassa entry inh -28.9%, HCV inhibitor inconclusive, FMDV antiviral 0.0% and Marburg entry inh 20.2%.
For CC#CCN1c2ccccc2[C@]23CCC(=O)N(CCCOC(C)C)C2=NC(C(=O)OC)=C(C(=O)OC)[C@H]13 the results were Marburg entry inh -12.3%[14.2 µM].
`CCCNC(=S)NC1CC2CCC(C1)N2Cc1ccccc1` (stereo not given) gave HCMV inh -30.0, Lassa entry inh -13.9%, HCV inhibitor -14.8%, FMDV antiviral -9.2% and Marburg entry inh inconclusive.
Screening C=C(C)Cn1c(CN(C)Cc2ccccc2)nc2c1c(=O)n(C)c(=O)n2C returned HCMV inh inconclusive, HCV inhibitor 11.2µM* and FMDV antiviral inconclusive.
Cc1cc(C)c(C)c(S(=O)(=O)N2CCC(C(=O)NNC(=O)c3ccccc3O)CC2)c1C was read as HCMV inh -24.3, Lassa entry inh inconclusive, HCV inhibitor 7.08µM*, FMDV antiviral 0.4% and Marburg entry inh 1.8%.
For Cc1ccc(NC(=O)N(Cc2cn(C)c3ccccc23)C2CCCCC2)cc1C the results were HCMV inh -20.7, Lassa entry inh inconclusive, FMDV antiviral 40.1% and Marburg entry inh inconclusive.
For CCCNC(=O)OC[C@H]1O[C@@H](CCO/N=C2/C[C@@H](O)[C@@H](O)[C@@H]3[C@@H]4C(=O)N(CC)C(=O)[C@H]4CC[C@@H]23)C=C[C@@H]1Oc1ccc(OC)cc1 the results were Marburg entry inh 0.3%[14.2 µM].
For CC1CC(C)CN(CCOCCSc2ccccc2)C1 (stereo not given) the results were HCMV inh 4.7, Lassa entry inh 9.2µM*, HCV inhibitor inconclusive, FMDV antiviral -10.8% and Marburg entry inh inconclusive.
O=C1CCCCN1CCC(=O)N1CCOc2ccc(C(O)C3CCCCC3)cc2C1 (stereo not given) was read as FMDV antiviral -13.1%.
For CCOC(=O)c1c(C)c(C)n(Cc2ccc(OC)c(OC)c2)c1C the results were HCMV inh inconclusive, Lassa entry inh -23.4%, HCV inhibitor inconclusive, FMDV antiviral inconclusive and Marburg entry inh inconclusive.
COc1ccc(-c2cnc(SCC(=O)Nc3nc(C(C)(C)C)cs3)n2Cc2ccco2)cc1 was read as HCMV inh -19.5, Lassa entry inh 12.6µM*, HCV inhibitor 4.47µM*, FMDV antiviral inconclusive and Marburg entry inh inconclusive.
COc1ccc(NC(=O)N2CCc3nc(COc4ccccc4)c4c(c3C2)CO[C@@H](C)C4)cc1 was read as Marburg entry inh -18.9%[14.2 µM].
`COc1ccc(-c2oc3ccccc3c2C(=O)OCc2ccc([N+](=O)[O-])cc2)cc1` gave HCMV inh -62.1*, HCV inhibitor 4.7% and FMDV antiviral -24.4%.
For CCOC(=O)c1cnc(SCc2ccc(C(C)(C)C)cc2)nc1N the results were HCMV inh -27.3, Lassa entry inh 4.11µM*, HCV inhibitor inconclusive, FMDV antiviral -26.7% and Marburg entry inh -2.6%.
Screening O=C(OCc1ccc([N+](=O)[O-])cc1)c1cc([N+](=O)[O-])ccc1N1CCOCC1 returned HCMV inh -26.8, Lassa entry inh inconclusive, HCV inhibitor 4.47µM*, FMDV antiviral -29.3% and Marburg entry inh -14.5%.
`CCOC(=O)CSc1nc2sc3c(c2c(=O)n1Cc1ccccc1)CCC(C(C)(C)C)C3` (stereo not given) gave HCMV inh 6.0, Lassa entry inh 4.6%[46.1 µM] and FMDV antiviral -16.6%.
NC(=O)c1nsc(C(=O)N(c2cccc(F)c2)C(C(=O)NCc2ccccc2)c2ccc(O)cc2)c1N (stereo not given) was read as HCMV inh -18.2, Lassa entry inh inconclusive, HCV inhibitor -27.5%, FMDV antiviral 0.4% and Marburg entry inh inconclusive.
`CC(C)N(C(=O)[C@H]1C[C@H](CC(=O)NCCC2=CCCCC2)C(=O)N2CCc3c([nH]c4ccc(Cl)cc34)[C@]12C)C(C)C` gave HCMV inh -91.1*, HCV inhibitor -25.6% and FMDV antiviral inconclusive.
`C=CCSc1cc(C)nc2c(-c3ccccc3)cnn12` gave HCMV inh 194.6, HCV inhibitor inconclusive and FMDV antiviral 64.1%.
Screening Nc1ncnc2c(C3OC(CO)C(O)C3O)c[nH]c12 (stereo not given) returned HCMV inh -97.5*, Lassa entry inh inconclusive, HCV inhibitor inconclusive, FMDV antiviral 0.0% and Marburg entry inh inconclusive.
For CC(=O)N1CCN(CC(=O)Nc2ccccc2Sc2ccccc2)CC1 the results were HCMV inh -26.2, Lassa entry inh 10µM*, HCV inhibitor 4.8%, FMDV antiviral 0.0% and Marburg entry inh inconclusive.
For CCc1ccc2[nH]c(=O)c(CN(CCCN3CCOCC3)C(=O)Nc3cccc(Cl)c3)cc2c1 the results were HCMV inh -14.1, Lassa entry inh inconclusive, HCV inhibitor 10µM*, FMDV antiviral inconclusive and Marburg entry inh 17.8µM*.
Screening C=CCN(C#N)c1nc(OC)nc(N2CCCC2)n1 returned HCMV inh 13.6, Lassa entry inh inconclusive, HCV inhibitor inconclusive, FMDV antiviral -13.5% and Marburg entry inh 8.2%[46.1 µM].
Screening CCN(CC)C(=O)c1cccc(-c2csc(C(O)c3cccc(Cl)c3)n2)c1 (stereo not given) returned HCMV inh inconclusive and FMDV antiviral 28.2µM*.
`CCCCNC(=O)C(NC(=O)c1ccc(-c2ccccc2)cc1)C(=O)c1ccccc1` (stereo not given) gave HCMV inh -80.9* and FMDV antiviral 22.4%.
CCC(C)n1c(SCC(=O)NC2CCS(=O)(=O)C2)nc2ccccc2c1=O (stereo not given) was read as HCMV inh -5.1, Lassa entry inh 14.5%, HCV inhibitor 13.9%, FMDV antiviral -11.0% and Marburg entry inh 9.3%.
Cc1cc(NC(=O)CSc2nc3ccccc3c(=O)n2C(C)c2ccccc2)no1 (stereo not given) was read as HCMV inh inconclusive, Lassa entry inh 2.51µM*, HCV inhibitor inconclusive, FMDV antiviral -24.1% and Marburg entry inh 3.16µM*.
For CC(=O)/C=C\c1cn(-c2ncc(C(F)(F)F)cc2Cl)c2ccccc12 the results were HCMV inh -11.1, Lassa entry inh inconclusive, HCV inhibitor inconclusive, FMDV antiviral 31.6µM* and Marburg entry inh inconclusive.
`Cc1nc(Nc2ccc3c(c2)OCO3)c2oc3ccccc3c2n1` gave HCMV inh 14.2, Lassa entry inh 3.1%, HCV inhibitor inconclusive, FMDV antiviral 23.3% and Marburg entry inh 38.7%.
CCOc1ccc(NC(=O)COc2ccc(S(=O)(=O)N3CCOCC3)cc2)cc1 was read as HCMV inh -17.2, Lassa entry inh inconclusive, HCV inhibitor inconclusive, FMDV antiviral -34.6% and Marburg entry inh -19.2%.

Compound activity: PubChem, National Center for Advancing Translational Sciences (NCATS)
